# Compounds with a hit are over-represented: about 2.3% of the library has one in this group of screens.
# CHO-K1 Ca antag = counter-screen for M1 antagonists: effect in parental CHO-K1 cells. inhibition, % at 3 µM. 360,000 compounds, 0.6% hits. ATP-induced calcium, Fluo-8 fluorescence. AID 602250;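 active = inhibition above a per-plate cutoff, the plate's mean sample inhibition plus 3 SD, cut at about 24% in these data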;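 note: 0% = DMSO plus EC80 ATP and 100% = DMSO alone without ATP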
# M1 PAM = potentiates human M1 receptor response to acetylcholine. CHO-K1 hM1, Fluo-8 calcium fluorescence, ACh EC20; 0% = ACh EC20, 100% = maximal ACh. activation, % at 3 µM. 360,000 compounds, 0.088% hits. AID 588819; in the data active = activation above about 19%, passing the limit was not always enough
# Target sequence (P11229 whole entry, looked up): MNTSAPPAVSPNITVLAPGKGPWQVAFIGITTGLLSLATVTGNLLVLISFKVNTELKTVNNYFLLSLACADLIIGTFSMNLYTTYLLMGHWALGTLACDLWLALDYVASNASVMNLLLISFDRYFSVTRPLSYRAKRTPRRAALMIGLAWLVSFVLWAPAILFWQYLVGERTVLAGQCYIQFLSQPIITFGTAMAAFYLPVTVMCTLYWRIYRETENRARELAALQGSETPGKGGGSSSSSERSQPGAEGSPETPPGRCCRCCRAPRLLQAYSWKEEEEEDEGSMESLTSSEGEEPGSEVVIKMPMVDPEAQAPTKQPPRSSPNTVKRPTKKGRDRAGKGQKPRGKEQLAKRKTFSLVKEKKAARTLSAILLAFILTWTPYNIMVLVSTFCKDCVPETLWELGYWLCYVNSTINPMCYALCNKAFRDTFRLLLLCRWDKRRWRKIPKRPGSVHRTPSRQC
# CHRM1 agonist = activates human CHRM1 receptor. P11229. CHO-K1 hM1, Fluo-8 calcium fluorescence, agonist mode; 0% DMSO, 100% acetylcholine EC100. activation, % at 3 µM. 360,000 compounds, 0.33% hits;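 active = activation above the run's mean compound activation plus 3 SD, cut at about 16% in these data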;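 note: peak over basal fluorescence ratio within a 140 s kinetic read after compound addition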
# M1 antag = antagonists of human M1 muscarinic receptor | inhibition, % at 3 µM | 360,000 compounds, 1.3% hits | CHO-K1 hM1, Fluo-8 calcium fluorescence, ACh EC80 antagonist;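 active = percent inhibition above its own plate's cutoff, namely the mean of that plate's compound wells plus 3 SD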;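 note: peak over basal fluorescence ratio during 140 s after agonist addition; 0% = ACh EC80 plus DMSO and 100% = DMSO alone without agonist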
# CHO-K1 Ca ag = M1 agonist counterscreen hit in parental CHO-K1 cells; AID 602248; 360,000 compounds, 0.48% hits; Fluo-8 calcium fluorescence; scaled to maximal ATP response, vehicle zero; activation, % at 3 µM; in the data active = activation above about 15%;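 note: untransfected CHO-K1 host cells lacking M1 receptor as counterscreen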
# M1 PAM parental = nonselective activator or artifact in parental CHO-K1 calcium assay. ATP EC20, Fluo-8 calcium fluorescence; 0% at ATP EC20, 100% at ATP max. activation, % at 3 µM. 360,000 compounds, 0.02% hits;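 active = activation above the run cutoff, the mean activation of all test compounds plus 3 SD, cut at about 40% in these data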;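 note: peak over basal fluorescence ratio in a 140 s read after ATP addition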
# Active calls of the source: *; x = no result shown.
SMILES,CHO-K1 Ca antag,M1 PAM,CHRM1 agonist,M1 antag,CHO-K1 Ca ag,M1 PAM parental
S=C(NCCCc1ccccc1)Nc1ccccc1Cl,20,-14,-1,7,15*,-8
CCS(=O)(=O)c1nc(S(=O)(=O)c2ccc(C)cc2)c(N2CC(C)CC(C)C2)s1 (centres undefined),-5,7,-4,-11,-1,-1
CNC(=S)N1N=C(c2ccc(OC)cc2)CC1c1ccccc1Cl (centres undefined),-6,-22,-8,34*,1,-7
COc1ccc(N2CCN(c3nc(NCCO)nc(N4CCOCC4)n3)CC2)cc1,27*,12,0,-4,1,-8
CCOC(=O)c1ccc(NC(=O)C(=O)NCCc2ccc(OC)cc2)cc1,0,13,-5,0,0,27
CCc1ccc(S(=O)(=O)NCc2csc(C)n2)cc1,1,10,-1,-4,1,6
CCN(Cc1ccccc1)C(=O)c1cc(-c2ccc(OC)c(OC)c2)nc2ccccc12,3,-12,-4,35*,5,-6
CCn1c(SCc2ccccc2)nnc1-c1ccc(S(=O)(=O)N2CCCCC2)cc1,2,-12,-2,27*,6,9
COc1ccc(C(=O)C2CCCN(C(=O)CCc3ccccn3)C2)c(C)c1 (centres undefined),-8,-1,-1,11,2,-6
C=CCn1c(O)c(C=Nc2ccccc2)sc1=S,29*,3,-9,2,-1,-12
CC(C)(C)OC(=O)NCCCCCNC(=O)c1[nH]cnc1C(=O)Nc1cc(Br)ccc1F,-13,3,-1,-8,0,26
CC(C)(O)C#Cc1ccc([C@@H]2C[C@H]3CN(c4ccccc4)C(=O)[C@]34CCCN24)s1,-8,-26,-10,42*,0,11
O=[N+]([O-])CC(c1ccccc1)c1c[nH]c2ccccc12 (centres undefined),-7,13,-2,-15,0,7
O=C(C1CCN(S(=O)(=O)c2ccccc2)CC1)N1CCC1,-2,9,-3,-9,0,-5
Cc1ccc(-n2c(SCC(=O)N(C)C3CCS(=O)(=O)C3)nc3ccccc3c2=O)c(C)c1 (centres undefined),-15,-6,-1,-1,2,15
COC(=O)c1ccc(CSc2nnc(NC(=O)C3CCCO3)s2)cc1 (centres undefined),-11,11,2,-12,1,13
COc1ccccc1/C=N/NC(=O)c1ccc2c(c1)OCO2,-9,5,-4,-8,1,13
CCC(C(=O)NC1CCCC1)n1c2ccccc2c2nc(=O)cc(C)n21 (centres undefined),-6,4,-3,-4,1,-6
CCOc1cc(CN2CCCC(C(=O)c3cccc(C(F)(F)F)c3)C2)ccc1O (centres undefined),-11,-22,-8,32*,4,0
COc1ccccc1CNC(=O)c1cccc(S(=O)(=O)N2CCN(C)CC2)c1,7,-7,-7,10,5,-2
CC(=O)N(C)c1ccc(NC(=O)Nc2ccccc2C)cc1,-13,-1,-2,-2,1,10
O=C(Nc1cccc(-c2nc3ccccc3s2)c1)c1cccs1,6,-5,-11,30*,2,6
Cc1cc(C)nc(NC(=NCc2ccc3c(c2)OCO3)NC(=O)Nc2ccccc2)n1,2,-14,-7,32*,0,-4
Cc1cc(C)c(N=C2SCC(=O)N2Cc2ccco2)c(C)c1,-9,5,2,-7,3,22
CN(C)CCOc1cccc(Cl)c1,-5,6,-8,-5,19*,26
SMILES,CHO-K1 Ca antag,M1 PAM,CHRM1 agonist,M1 antag,CHO-K1 Ca ag,M1 PAM parental
CCc1nc2ccc(C(=O)NCCCN3CCCC3=O)cn2c1N(C=O)CC,-6,11,-3,-10,1,5
CCOc1ccccc1OCC(=O)OCC(=O)c1c(N)n(CC(C)C)c(=O)n(C)c1=O,11,-18,1,28*,17*,-7
Cc1ccc(NC(=O)C2CCN(S(=O)(=O)c3ccc4c(c3)NC(=O)C(C)S4)CC2)cc1C (centres undefined),19,-12,0,36,10,-18
COc1ccc(CCNc2oc(COc3ccc(Br)cc3)nc2C#N)cc1OC,20,-24,-4,36*,4,-14
CC[n+]1c(/C=C2\Sc3ccccc3N2C)ccc2cccc(C)c21,31*,-11,22*,54*,19*,8
C1=CN2CCC1C(c1ccccc1)C2 (centres undefined),7,-14,50*,73*,0,2
CCOC(=O)c1cnc(-n2[nH]c(C)c(Cc3ccccc3)c2=O)[nH]c1=O,-3,8,-3,-4,0,5
COc1ccc(CCNC(=O)C(=O)NCC2OCCN2S(=O)(=O)c2cc(F)ccc2F)cc1 (centres undefined),-6,-12,3,12,6,25
COc1ccc(C(c2c(C)[nH]n(-c3ccccc3)c2=O)c2c(C)[nH]n(-c3ccccc3)c2=O)cc1OC,0,-3,0,14,15*,28
O=C1N/C(=C/c2cccn2-c2ccc(F)cc2)C(=O)N1Cc1ccccc1F,25*,12,2,-9,-1,-13
N#C/C(=C/c1ccc(N2CCOCC2)o1)C(=O)NC1CCCCC1,-7,3,10,2,7,13
O=C(C1CC(c2ccc(F)cc2)=NO1)N1CCCCC1 (centres undefined),-12,-2,-3,3,0,14
Cc1ccc(NC(=S)Nc2ccc(Br)cc2)cc1,35*,1,3,7,2,-5
C[C@@]12C(=O)Nc3ccc(Cl)cc3C(=O)N1[C@H]1c3cc(Cl)ccc3OC[C@@H]1[C@@H]2c1ccccc1,1,-11,-5,18,0,-23
C(=N\Nc1nc(-c2ccccc2)cs1)/c1ccncc1,-9,9,-12,-6,1,22
COc1ccc(-n2c(SC)nc3sc4c(c3c2=O)CCN(C)C4)cc1,0,-2,-6,70*,0,5
O=C(c1ccc2c(c1)OCO2)C1CCCN(Cc2ccc3nsnc3c2)C1 (centres undefined),-18,-27,-8,78*,1,-10
O=C(Cc1ccc(Br)cc1)Nc1ncc([N+](=O)[O-])s1,24*,-12,8,35,16*,-31
CCOC(=O)C1=C(C)NC(=O)NC1c1ccc(N(CC)CC)cc1 (centres undefined),-2,-24,-12,30*,0,0
OC(COc1ccc2c(c1)CCC2)CN1CCN(c2ccccc2F)CC1 (centres undefined),-17,1,-7,-4,3,11
CC(=O)c1ccc(N2CCN(S(=O)(=O)c3ccc4c(c3)CC(C)N4C(C)=O)CC2)cc1 (centres undefined),24,-13,2,36*,14,3
CC(C)[C@H](N[C@@H](C)c1ccccc1)c1c(O)ccc2ccccc12,-4,0,-5,-10,1,10
Cc1cccc(OCC(=O)Nc2ccc3oc(=O)ccc3c2)c1,3,1,8,3,19*,-10

# From PubChem
